Screening results from PubChem.
DT40 TDP1 CPT – qHTS for Inhibitors of human tyrosyl-DNA phosphodiesterase 1 (TDP1): qHTS in cells in presence of CPT. chicken DT40 Tdp1-/-;hTDP1 cells + 20 nM CPT, ATP luminescence, 48 h. Potency, µM (doses to about 46.2 µM), for the others: top-dose activity change, negative = growth inhibition, most hits filed as inhibitors. 420,000 tested, 12% active; further: potency means the concentration at half of the fitted maximal effect; on the % scale 0 is the no-effect control and ±100 the full control effect; nearly all actives have a fitted effect of over 55% in size
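Chicken DT40 Tdp1-/- cells stably complemented with human TDP1 were seeded at 400 cells/well in medium containing 20 nM camptothecin, exposed to pin-transferred compounds, and grown at 37 °C for at least 48 hr. Viability was read as ATP luminescence.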
TDP1 cell noCPT – qHTS for Inhibitors of human tyrosyl-DNA phosphodiesterase 1 (TDP1): qHTS in cells in absence of CPT; DT40 Tdp1-/- hTDP1 cells, no CPT, ATP luminescence, 48 h; 420,000 tested, 15% active; Potency, µM (doses to about 46.2 µM), for the others: at the highest dose activity change, negative = growth inhibition, hits mostly inhibitors; AID 686978, 2013; further: potency means the concentration at half of the fitted maximal effect; on the % scale 0 is the no-effect control and ±100 the full control effect; nearly all actives have a fitted effect of over 55% in size
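Chicken DT40 Tdp1-/- cells stably complemented with human TDP1 were seeded at 400 cells/well with DMSO in place of 20 nM camptothecin. After compound pinning, cells grew at least 48 hr at 37 °C; viability read by CellTiter-Glo luminescence.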
TDP1 block – qHTS Assay for Inhibitors of Tyrosyl-DNA Phosphodiesterase (TDP1) | Tyrosyl-DNA phosphodiesterase 1 (Homo sapiens), Q9NUW8 | recombinant TDP1, AlphaScreen DNA substrate cleavage | Potency, µM (titrated, usually from 130 µM), inactives show at the highest dose activity change, negative = inhibition, usual class: inhibitors | 350,000 tested, 0.28% active; further: potency means the concentration at half of the fitted maximal effect; on the % scale 0 is the no-effect control and ±100 the full control effect; nearly all actives have a fitted effect of over 40% in size
Target sequence (Q9NUW8 whole entry, looked up): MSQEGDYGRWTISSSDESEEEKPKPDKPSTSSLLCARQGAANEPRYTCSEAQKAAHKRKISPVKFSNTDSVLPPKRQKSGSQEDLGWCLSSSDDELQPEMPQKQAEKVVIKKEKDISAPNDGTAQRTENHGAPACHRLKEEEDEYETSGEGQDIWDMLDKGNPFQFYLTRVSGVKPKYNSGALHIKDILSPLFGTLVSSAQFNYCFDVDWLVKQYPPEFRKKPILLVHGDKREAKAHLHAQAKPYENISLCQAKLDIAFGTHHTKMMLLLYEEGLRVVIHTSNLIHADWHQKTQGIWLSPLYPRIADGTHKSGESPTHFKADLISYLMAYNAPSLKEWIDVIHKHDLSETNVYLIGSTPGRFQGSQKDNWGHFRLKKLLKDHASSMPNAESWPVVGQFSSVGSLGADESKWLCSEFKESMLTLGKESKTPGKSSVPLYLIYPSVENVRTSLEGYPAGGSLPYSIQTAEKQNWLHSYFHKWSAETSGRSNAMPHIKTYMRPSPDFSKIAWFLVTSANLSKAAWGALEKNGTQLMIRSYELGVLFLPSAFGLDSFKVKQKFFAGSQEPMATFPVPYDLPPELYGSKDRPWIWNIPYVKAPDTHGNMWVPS
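E. coli-derived human Tdp1, 1 nM final. Cpd preinc 15 min RT; substrate 15 nM final, 5 min RT; AS bead mix 10 ug/ml final, 10 min RT. Signal loss = tyrosine-FITC cleavage. No-enzyme wells = max signal.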
miR-21 act – qHTS Assay for Modulators of miRNAs and/orActivators of miR-21; Potency, µM (top dose mostly 38.3 µM), for the others: top-dose activity change, positive = activation, actives largely listed as activators; 340,000 tested, under 10 active; HeLa miR-21 FLuc reporter, luciferase, 48 h;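 further: % of control where 0% means no effect; miR-21 action dims this reporter so a rising signal means less miR-21 action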
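HeLa cells stably expressing CMV-driven firefly luciferase with a downstream miR-21 binding sequence, endogenously expressing miR-21, were treated with titrations (up to about 40uM final) for 48 hours at 37 degree Celsius. Luciferase luminescence was read after lysis.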
uPA generation – qHTS for Inhibitors of Cell Surface uPA Generation; Potency, µM (series often up to 38.3 µM), inactives show at the highest dose activity change, negative = inhibition, usual class: inhibitors; 330,000 tested, 0.31% active; cell surface uPA generation assay, qHTS; AID 540303, 2011; active means well fitted inhibition curve with a large enough effect; inconclusive means small, poorly fitted or top-dose-only effect; inactive means no such curve, though single readings can be large or run the other way; tested in mouse RAW 264.7 cells; further: potency means the concentration at half of the fitted maximal effect; on the % scale 0 is the no-effect control and ±100 the full control effect; nearly all actives have a fitted effect of over 55% in size
The depositor's hits bear a star; [ ] = remark or other dose. Most compounds without a hit are left out; they make up all but 16% or so of the library. Unless noted, the call rests on the fitted dose curve; in most records, active means well fitted curve in the direction sought with a large enough effect; inconclusive means small, poorly fitted or top-dose-only effect, or another doubt; inactive means no such curve, though single readings can be large; an effect the other way counts as inactive or inconclusive.

Screening CCc1nnc(NC(=O)CSc2nc3[nH]c(=O)cc(O)c3s2)s1 returned DT40 TDP1 CPT 6.5µM*, TDP1 cell noCPT 6.5µM*, TDP1 block -2% and uPA generation -3%.
Screening Cc1cccc(N=C2NC(=O)/C(=C\c3cccs3)S2)c1 returned DT40 TDP1 CPT 13µM*, TDP1 cell noCPT 9.2µM*, TDP1 block 6%, miR-21 act 10% and uPA generation -5%.
For O=C1/C(=C/c2cccnc2)Sc2ccccc21 the results were DT40 TDP1 CPT 26µM*, TDP1 cell noCPT inconclusive, TDP1 block 4%, miR-21 act -28% and uPA generation 14%.
For COCOCCn1cc(CN2CCS(=O)(=O)N(Cc3ccc(-c4ccc(F)nc4)cc3)C(C)C2=O)nn1 (stereo unspecified) the results were DT40 TDP1 CPT -1% and TDP1 cell noCPT -19%.
For Cn1ncc2cc(NC(N)=S)ccc21 the results were DT40 TDP1 CPT -10%, TDP1 cell noCPT 13%, TDP1 block 6%, miR-21 act -9% and uPA generation 0%.
`Fc1ccccc1-c1nnc2ccc3ccccc3n12` gave DT40 TDP1 CPT 2%, TDP1 cell noCPT inconclusive, miR-21 act -13% and uPA generation -6%.
`COc1ccc(C)cc1NC(=O)Cn1c(=O)oc2cc(S(=O)(=O)N3CCCCCC3)ccc21` gave DT40 TDP1 CPT 16µM*, TDP1 cell noCPT 12µM*, TDP1 block 5% and miR-21 act 13%.
For CCn1c(C(=O)NCc2ccc(OC(C)C)cc2)cc2oc3ccccc3c21 the results were DT40 TDP1 CPT -5%, TDP1 cell noCPT -26%, TDP1 block 5% and miR-21 act 23%.
For CCn1c(SCC(=O)N2CCCc3ccccc32)nnc1-c1cccs1 the results were DT40 TDP1 CPT -2%, TDP1 cell noCPT 4%, TDP1 block 2%, miR-21 act 0% and uPA generation 3%.
CCCc1cc(-c2nc(-c3ccc(Cl)cc3)cs2)ccn1 was read as DT40 TDP1 CPT 18µM*, TDP1 cell noCPT 18µM*, TDP1 block -5%, miR-21 act -26% and uPA generation -1%.
`Cc1ccc(Cl)cc1NS(=O)(=O)c1ccc2c(c1)NC(=O)CCS2` gave TDP1 block 5% and miR-21 act -2%.
Screening Cc1ccc(NC(=O)CCc2c(C)nn(-c3ccc(N4CCCCC4)nn3)c2C)cc1F returned DT40 TDP1 CPT inconclusive, TDP1 cell noCPT inconclusive, TDP1 block 2%, miR-21 act -28% and uPA generation 0%.
For CCOc1ccc(CNn2cnnc2)cc1 the results were DT40 TDP1 CPT 16µM*, TDP1 cell noCPT inconclusive, miR-21 act -1% and uPA generation 1%.
`Cn1cc(/C=C/c2cc[n+](C)cc2)c2cc(F)ccc21` gave DT40 TDP1 CPT 0.52µM*, TDP1 cell noCPT 0.58µM*, miR-21 act inconclusive and uPA generation -3%.
Screening Cc1cccc(N2C(=O)C=CC2=O)c1 returned DT40 TDP1 CPT 2.6µM*, TDP1 cell noCPT 4.6µM* and uPA generation -3%.
Screening CCOc1ccc(CCNC(=O)COC(=O)c2cccs2)cc1OCC returned DT40 TDP1 CPT -28%, TDP1 cell noCPT -11%, TDP1 block 2%, miR-21 act 0% and uPA generation 4%.
Cc1ccc(SC(C)C(=O)O/N=C(\N)c2ccncc2)cc1 (stereo unspecified) was read as DT40 TDP1 CPT -21%, TDP1 cell noCPT -22%, TDP1 block -10%, miR-21 act -3% and uPA generation -10%.
Screening O=C(C(=Cc1ccccc1)CN1CCCCC1)c1ccccc1 returned DT40 TDP1 CPT 0.73µM*, TDP1 cell noCPT 1.5µM* and uPA generation -6%.
`COCc1[nH]nc2c1C1(C(=O)N(C)c3ccccc31)C(C#N)=C(N)O2` (stereo unspecified) gave DT40 TDP1 CPT -3%, TDP1 cell noCPT -1%, TDP1 block 0%, miR-21 act 2% and uPA generation 5%.
`COc1ccc([N+](=O)[O-])cc1NS(=O)(=O)c1ccc(Cl)c(C(=O)Nc2sc3c(c2C#N)CCCCC3)c1` gave TDP1 block -1% and miR-21 act 0%.
CC(C)C(NC(=O)c1ccccc1Cl)C(=O)OCc1nc2scc(-c3ccccc3Cl)c2c(=O)[nH]1 (stereo unspecified) was read as DT40 TDP1 CPT -1%, TDP1 cell noCPT -18%, TDP1 block 5%, miR-21 act 3% and uPA generation -1%.
Cc1ccc(S(=O)(=O)N2CN(CC3CCCO3)c3nc4ccccc4nc32)c(C)c1 (stereo unspecified) was read as DT40 TDP1 CPT inconclusive, TDP1 cell noCPT inconclusive, TDP1 block 2%, miR-21 act -1% and uPA generation 0%.
`CCc1ccc(NC(=O)c2ccc(F)c(S(=O)(=O)N3CCN(c4cc(C)ccc4C)CC3)c2)cc1` gave DT40 TDP1 CPT inconclusive, TDP1 cell noCPT inconclusive, TDP1 block 0% and miR-21 act 13%.
For Cc1ccc(N/N=C(\C#N)C(N)=S)cc1C the results were DT40 TDP1 CPT 10µM*, TDP1 cell noCPT 18µM*, TDP1 block 5%, miR-21 act -15% and uPA generation -20%.
CCOC(=O)N1CCN(C(=O)c2ccc3c(=O)n(Cc4ccc(OC)cc4)c(=S)[nH]c3c2)CC1 was read as DT40 TDP1 CPT inconclusive, TDP1 cell noCPT inconclusive, TDP1 block 5%, miR-21 act 6% and uPA generation -1%.
